Experimental data reported in PubChem BioAssay (NCI).
About 79,000 compounds went through this panel and 15% of them were active in at least one assay; those are over-represented in the sample as a whole. The source made the active and inactive calls. No stated cut-off is given here; in the data, active means growth inhibition above about 70%; inactive means the rest.

Experiments:
[1] = NCI Yeast Anticancer Drug Screen. Data for the rad50 strain (AID 155);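 further: 0% = growth of vehicle-only cultures of the same strain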; conditions: S. cerevisiae rad50 strain growth inhibition; at 50.0 µM; hits give high values
Method in brief: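 Vehicle-treated cultures provide the reference for the growth inhibition reported for compound-exposed, repair-deficient yeast.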

[2] = NCI Yeast Anticancer Drug Screen. Data for the mec2-1 strain (AID 157); conditions: S. cerevisiae mec2-1 strain, at 50.0 µM, hits give high values
Method in brief: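 mec2-1 yeast strain, carrying an alteration in DNA damage repair or cell cycle control, was exposed to compounds; growth inhibition was measured relative to vehicle-treated controls.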

[3] = NCI Yeast Anticancer Drug Screen. Data for the sgs1 mgt1 strain (AID 161);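 further: 0% = growth of cultures given vehicle only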; conditions: S. cerevisiae sgs1 mgt1 strain, at 50.0 µM, hits give high values
Method in brief: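 This yeast growth screen uses a strain with defined DNA-repair lesions; compound-treated growth is compared with vehicle-treated growth.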

[4] = NCI Yeast Anticancer Drug Screen. Data for the cln2 rad14 strain (AID 165);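 further: 0% = growth equal to vehicle treated cultures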; conditions: S. cerevisiae cln2 rad14 strain, at 50.0 µM, hits give high values
Method in brief: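 Yeast carrying cln2 and rad14 alterations (cell cycle control and DNA damage repair) were exposed to compounds. Growth inhibition was measured against vehicle-treated controls.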

[5] = NCI Yeast Anticancer Drug Screen. Data for the bub3 strain (AID 167); conditions: S. cerevisiae bub3 mutant strain, at 50.0 µM, hits give high values
Method in brief: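 Mutant yeast screening strain plus compound; vehicle-treated cultures serve as the 0% inhibition reference.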

[6] = NCI Yeast Anticancer Drug Screen. Data for the mlh1 rad18 strain (AID 175); conditions: S. cerevisiae mlh1 rad18 strain growth inhibition; at 50.0 µM; hits give high values
Method in brief: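 Growth inhibition of the yeast strain was measured after compound exposure and expressed relative to vehicle-treated controls. The strain carries defined defects in DNA damage repair.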

Measured: growth inhibition

O=C(Nc1cccc([N+](=O)[O-])c1)C(=O)C(C(=O)c1ccccc1-c1ccccc1)C1OC(=O)c2ccccc21 (stereo unspecified)
inactive: [1] 27.9% | [2] 3.45% | [3] 17.9% | [4] -45% | [5] -6.85% | [6] 10.1%

CN(C)N1C(=O)c2ccccc2NC1c1ccccc1 (stereo unspecified)
inactive: [1] -19.2% | [2] -1.35% | [3] 29.6% | [4] 2% | [5] 18.9% | [6] 5.15%

O=C(O)C1C2CC(C(Br)C2Br)C1C(=O)O (stereo unspecified)
inactive: [1] -6.55% | [2] 0.75% | [3] -21.7% | [4] 9.9% | [5] -5.85% | [6] -12.2%

Cc1ccnc(N=C/C=C2/C=CC=CN2O)c1
inactive: [1] 0.25% | [2] -9.35% | [3] 1.75% | [4] 5.55% | [5] -8.45% | [6] -11.8%

Nc1nc2nn(-c3ccc(C(=O)NC(CCC(=O)O)C(=O)O)cc3)nc2c(=O)[nH]1 (stereo unspecified)
inactive: [1] 7.05% | [2] 2.75% | [3] 12.9% | [4] 30.5% | [5] 9.05% | [6] -1.4%

O=C(CC(=O)N1CCOCC1)N1CCOCC1
inactive: [1] 4.5% | [2] -14.8% | [3] 26.9% | [4] 7.9% | [5] 19.4% | [6] 7.45%

CCOC1CCC(C(C)=O)C(C#N)(C#N)C1(C#N)C#N (stereo unspecified)
inactive: [1] 38.1% | [2] -9.55% | [3] -21.6% | [4] -7.35% | [5] -37.9% | [6] -42.5%

CC1CC=CCC1C1OCCO1 (stereo unspecified)
inactive: [1] 3.95% | [2] 1.6% | [3] 3.45% | [4] 10.2% | [5] 16.4% | [6] -2.7%

CCOC(=O)c1cnc2cc3c(cc2c1Nc1ccc2c(c1)OCO2)OCO3
inactive: [1] 12.4% | [2] 13.3% | [3] 6.85% | [4] 3.6% | [5] 0% | [6] 20%

S=C(NCc1ccccc1)Nc1ncn[nH]1
inactive: [1] 5.1% | [2] 0.25% | [3] -5.8% | [4] -22.9% | [5] 3.55% | [6] 3.8%

O=C(c1ccco1)C(O)c1ccccc1 (stereo unspecified)
inactive: [1] 1.3% | [2] 8.9% | [3] -2.6% | [4] -2.55% | [5] -11.9% | [6] 5.95%

COc1ccc(C2C(Cl)C(=O)N2NC(=O)Cc2ccccc2)cc1 (stereo unspecified)
inactive: [1] -10.6% | [2] -11.9% | [3] -7.3% | [4] 8.95% | [5] -10.9% | [6] 12.6%

CCCC(O)CO (stereo unspecified)
inactive: [1] 5.55% | [2] 1.9% | [3] 0.15% | [4] -0.6% | [5] -0.5% | [6] 40.2%

O=C(Nc1ccc([N+](=O)[O-])cc1Cl)c1ccc(C(=O)Nc2ccc([N+](=O)[O-])cc2Cl)cc1
inactive: [1] -6.4% | [2] -1.75% | [3] -1.85% | [4] 31.3% | [5] 1.95% | [6] 0.55%

O=CNC1CCCCC1c1ccc(C2CCCCC2NC=O)cc1 (stereo unspecified)
inactive: [1] -12.1% | [2] 9.1% | [3] -2.35% | [4] -1.55% | [5] 6.2% | [6] 22.8%

NCCNCc1ccncc1
inactive: [1] -38% | [2] -41.5% | [3] -58.5% | [4] -11.3% | [5] -47.2% | [6] -27.2%

CCO/C=C(\C(=O)OC)S(=O)(=O)c1ccc(C)cc1
inactive: [1] -18.5% | [2] 3.1% | [3] 2.35% | [4] 1.7% | [5] -9.1% | [6] -19.5%

CN(CCC(=O)c1ccc2ccccc2c1)Cc1ccccc1
inactive: [1] 16.4% | [2] 3% | [3] 27.4% | [4] -1.45% | [5] 8% | [6] 20.7%

CSc1cc(Cl)c(C)cc1S(=O)(=O)NC(=O)NNc1ccc(Cl)cc1
inactive: [1] 23.9% | [2] 11.2% | [3] 10.6% | [4] 7.55% | [5] -3.75% | [6] 51.6%

Nc1ccc(N2N=C(N3CCCC3)CC2=O)cc1
inactive: [1] -26.6% | [2] -48.8% | [3] -10.8% | [4] 1.2% | [5] -12.7% | [6] -23.4%

COc1ccc(Cc2cc3c(cc2OC(C)=O)OCO3)cc1
inactive: [1] -4.2% | [2] -10.3% | [3] -5.75% | [4] 8.9% | [5] 38.2% | [6] 7.25%

O=C(Nc1ccccc1F)Oc1ccc(Cl)cc1Cl
inactive: [1] 26.8% | [2] 14.7% | [3] 20.5% | [4] 26.8% | [5] 19.4% | [6] 13.2%

O=[N+]([O-])c1ccc(CC(Cl)c2ccccn2)cc1 (stereo unspecified)
inactive: [1] 18.9% | [2] 9.85% | [3] 19.1% | [4] -11.4% | [5] 22.2% | [6] 42.2%

CC(=O)OCC(=O)[C@@]1(O)CC[C@H]2[C@@H]3C[C@H](C)C4=CC(=O)C=C[C@]4(C)[C@@]3(Br)[C@@H](O)C[C@@]21C
inactive: [1] 30.9% | [2] 7.75% | [3] 38.3% | [4] 35.9% | [5] 1.35% | [6] -9.1%

O=C(c1ccccc1)[n+]1ccc2ccccc2c1
inactive: [1] -19.1% | [2] -21.2% | [3] -4.35% | [4] 0.45% | [5] -6.25% | [6] -13.1%

N=C1C(O)C2(I)c3ccccc3N3C(=N)C(O)C4c5ccccc5N1C4C32 (stereo unspecified)
inactive: [1] 5.55% | [2] 2.85% | [3] -38.5% | [4] -5.8% | [5] -29.4% | [6] 8.95%

NC(=S)N/N=C(/CC(=O)c1ccc([N+](=O)[O-])cc1)C(=O)Nc1ncc([N+](=O)[O-])s1
inactive: [1] 51.9% | [2] 29% | [3] 30.1% | [4] 19.2% | [5] 53.2% | [6] 25.2%

CCCc1c(O)c2ccccc2[nH]c1=O
inactive: [1] 11.3% | [2] 11.7% | [3] -37.8% | [4] 14.7% | [5] 15.8% | [6] -8.3%

COC(=O)/C=C(\C)CC/C=C(\C)CCC1OC1(C)C (stereo unspecified)
inactive: [1] 11.9% | [2] 44.1% | [4] 57.3%
active: [3] 84.7% | [5] 77.5% | [6] 81.1%

CC/C(C)=N/NS(=O)(=O)c1ccc(C)cc1
inactive: [1] 43.9% | [2] 13.2% | [3] 2.3% | [4] 16% | [5] 1.15% | [6] 42.5%

COc1cc2c(cc1OC)C1CC(CC(N)=O)(C(N)=O)CCN1CC2 (stereo unspecified)
inactive: [1] 2.35% | [2] 16.6% | [3] 14.6% | [4] -49.5% | [5] 1.5% | [6] 17.5%

CC(C)=CCC(C)c1ccccn1 (stereo unspecified)
inactive: [1] -2.45% | [2] 5.5% | [3] 10.3% | [4] -12.8% | [5] 10.9% | [6] -4.2%

CN(C)c1cccc2c1C(=O)C=CC21c2ccc(N(C)C)c3c(N(C)C)ccc(c23)C(c2ccccc2)C1c1ccccc1 (stereo unspecified)
inactive: [1] -6.15% | [2] -11.4% | [3] -4.55% | [4] -27.3% | [5] -31.6% | [6] -8.75%

COc1nc(NC2OC(CO)C(O)C(O)C2O)c(C(C)=O)c(=O)[nH]1 (stereo unspecified)
inactive: [1] 2.8% | [2] 1.05% | [3] 12.6% | [4] -0.1% | [5] -14.8% | [6] -3.95%

Cc1cc(O)c([N+](=O)[O-])c(C)c1[N+](=O)[O-]
inactive: [1] 2.2% | [2] 35.2% | [3] 3.5% | [4] 41.2% | [5] 39.3% | [6] 0.25%

C[N+]1(CCC(=O)c2ccco2)CC2CCC(CC2)C1 (stereo unspecified)
inactive: [1] 3.9% | [2] -18.1% | [3] -37.1% | [4] -24.9% | [5] -68.7% | [6] 0.45%

O=C(O)C(Cc1ccsc1)C(=O)O
inactive: [1] -10.1% | [2] 1.1% | [3] -6.6% | [4] -17% | [5] -6.45% | [6] 12.4%

CCOC(=O)C(CS(=O)(=O)N(CC)CC)NC(=O)c1ccccc1 (stereo unspecified)
inactive: [1] -1.4% | [2] -10.6% | [3] 2.9% | [4] -10.8% | [5] 5.15% | [6] -18.6%

CC(=O)Cc1ccc(Cl)cc1[N+](=O)[O-]
inactive: [1] -14.8% | [2] 5.95% | [3] -8.5% | [4] -24.3% | [5] -9.7% | [6] 1.9%

COc1ccc(C2=NOC(c3ccc(OC)cc3)C2)cc1 (stereo unspecified)
inactive: [1] -6.85% | [2] -18.3% | [3] -7.25% | [4] -13.8% | [5] 6.05% | [6] 9.55%

Cc1cc(C)c(Br)c(C)c1C
inactive: [1] -17.4% | [2] 4.15% | [3] -9.95% | [4] -53.4% | [5] 8.5% | [6] -22.7%
